hcGAS lum: Primary biochemical luminescence assay for human cyclic GMP-AMP synthase inhibitors. Q8N884. recombinant h-cGAS, ATP depletion, Kinase-Glo luminescence. inhibition, % at 12.5 µM. actives 0.081% (n = 290,000)
Target sequence (Q8N884 whole entry, looked up): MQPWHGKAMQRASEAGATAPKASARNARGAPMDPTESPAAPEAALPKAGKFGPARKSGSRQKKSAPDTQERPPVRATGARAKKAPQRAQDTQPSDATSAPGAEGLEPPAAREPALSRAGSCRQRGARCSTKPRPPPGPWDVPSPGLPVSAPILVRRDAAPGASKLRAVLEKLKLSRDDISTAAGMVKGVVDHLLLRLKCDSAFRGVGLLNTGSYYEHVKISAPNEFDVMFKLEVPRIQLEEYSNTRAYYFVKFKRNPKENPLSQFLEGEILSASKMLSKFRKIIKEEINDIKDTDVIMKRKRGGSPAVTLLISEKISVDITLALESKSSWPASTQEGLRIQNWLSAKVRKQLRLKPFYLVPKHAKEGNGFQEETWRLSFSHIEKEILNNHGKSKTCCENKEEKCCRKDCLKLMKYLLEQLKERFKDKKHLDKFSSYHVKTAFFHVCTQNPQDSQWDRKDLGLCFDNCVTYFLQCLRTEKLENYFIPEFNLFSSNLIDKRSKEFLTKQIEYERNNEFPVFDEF
mcGAS lum: cyclic GMP-AMP synthase inhibitors, mouse, primary biochemical chemiluminescence; Q8C6L5; recombinant cGAS, Kinase-Glo ATP depletion luminescence; inhibition, % at 12.5 µM; actives 0.15% (n = 160,000)
NPYLR7 ag: agonists of mosquito NPYLR7 receptor, primary screen, cell-based, Aedes aegypti, calcium fluorescence, mosquito biting behavior. activation, % at 10 µM. HEK293T NPYLR7/Galpha15, GCaMP6s calcium fluorescence. actives 0.15% (n = 270,000); in the data active = activation above about 40%
Each line names hits and unclear results; the compound was inactive in the other large screens; ! = not confirmed by another sample. An excerpt weighted towards active compounds, which were near 0.3% of everything screened. Cut-off read from the data, not from the text of the source, unless noted: active = inhibition above about 40%; inactive = the rest.

CNc1cc(-c2ccc(CN3CCCCC3)cn2)c2cc[nH]c2n1	hcGAS lum 60
Cc1ccc(C(=O)N2C(=S)C(c3ccccc3)=NC2(C)C)cc1	none
O=C(O)CN1C(=O)/C(=C\c2ccc(I)cc2)SC1=S	none
COc1ccc(-c2nnc(C[C@@H]3C[C@@H](C(C)C)[C@H](CNc4ccccn4)C=C3C)o2)cc1	none
Cn1cc(C(=O)N2CCCC2)c2[nH]c(=O)n(-c3ccc(Cl)cc3)c(=O)c21	none (no result: mcGAS lum)
CCC1=NN2C(=N)/C(=C\c3ccccc3Br)C(=O)N=C2S1	none (no result: mcGAS lum)
CCOc1ccc2cc(-c3nc4ccccc4s3)c(=O)oc2c1	none
CCN(CC)Cc1c(O)cc(C)c2c1O/C(=C\c1cc3ccccc3o1)C2=O	NPYLR7 ag 70
Cc1ccc2c(n1)[nH]n1c(=O)cc(C)nc21	hcGAS lum 43 (no result: mcGAS lum)
O=c1cc(-c2ccccc2)oc2cc(O)cc(O)c12	none
COc1ccc(/C=C2\Oc3c4c(cc(C)c3C2=O)OCN(C2CC2)C4)cc1OC	none
CC(=O)Nc1nc(Cn2nc(C(C)(C)C)oc2=O)cs1	none (no result: mcGAS lum)
CC1(C)CC(=O)C2C(=Nc3[nH]c(=S)[nH]c(=O)c3C2c2ccc3c(c2)OCO3)C1 (stereo not drawn)	NPYLR7 ag 43
CCCNC(=O)Cn1nc2c(c1NC(=O)c1cccc(F)c1)CSC2	none
O=c1oc2c(CN3CCN(CCO)CC3)c(O)ccc2cc1-c1nc2ccccc2s1	NPYLR7 ag 66 (no result: mcGAS lum)
COC(=O)c1nc2n(n1)-c1ccccc1S(=O)(=O)N2	hcGAS lum 57 (no result: mcGAS lum)
COc1cc(OC)cc(N2CCN(Cc3ccccc3C)C(C)C2=O)c1 (stereo not drawn)	none (no result: mcGAS lum)
COc1ccc(S(=O)(=O)NCC2CCCN(C(=O)C3CCOCC3)C2)cc1 (stereo not drawn)	none
CC(Cn1ccnc1)NC(=O)c1ccccc1N(C)C(=O)c1cccs1 (stereo not drawn)	none (no result: mcGAS lum)
COC(=O)C1=C(C)NC(C)=C(C(=O)OC)C1c1cc(Cl)ccc1OC(F)F	none
CCc1cccc(NC(=O)N(CCOC)CC(=O)N(Cc2ccc(F)cc2)Cc2sccc2C)c1	none
COc1ccc(OC)c(CCNc2nc3cnc(-c4cc(OC)c(OC)c(OC)c4)cc3n2C)c1	NPYLR7 ag 70.0
COCCOc1ccc(NS(=O)(=O)c2cn(C)c(Cl)n2)cn1	NPYLR7 ag 99 (no result: mcGAS lum)
COc1ccccc1NC(=O)C(C)Sc1nnc2nc(C)cc(C)n12 (stereo not drawn)	none
Cn1c(=O)n(Cc2ccc(Br)cc2)c(=O)c2c1nc1n2CCCN1Cc1ccccc1	none (no result: mcGAS lum)
CSCC(=O)Nc1nc(C)c(Cc2ccccc2F)s1	none (no result: mcGAS lum)
Cc1nc(=O)c(-c2ccccc2)c(C)n1-c1ccccc1O	NPYLR7 ag 80
Cc1nn2c(=O)[nH]c(SCC(=O)NCCc3ccccc3)nc2c1-c1ccccc1	none
OCCC1CN(C/C=C/c2ccccc2)CCN1Cc1ccccc1F (stereo not drawn)	none (no result: mcGAS lum)
CCN(CC)c1ccc2cc(C(N)=O)c(=NCc3ccccc3)oc2c1	none (no result: mcGAS lum)
COc1ccc2c(c1)CCC(=Cc1cc(Br)ccc1OC)C2=O	none
O=C(NCC1CCCO1)c1nn(-c2ccc(Cl)cc2)c(=O)n(Cc2cccnc2)c1=O (stereo not drawn)	none (no result: NPYLR7 ag)
COCCN1C(=O)/C(=C/c2ccc(O)c(OC)c2)SC1=S	none (no result: mcGAS lum)
COc1ccc(Br)cc1C1C(C#N)C(=N)SC(=N)C1C#N (stereo not drawn)	none
CCCc1[nH]n(-c2ccc(Cl)cc2)c(=O)c1/C=C1\NC(=O)N(Cc2cccc(C)c2)C1=O	none
NC(=O)c1n[nH]n2c1nc(=O)c1ccccc12	none
CC(C)C(=O)N1CCN(C(=O)[C@@H](NS(=O)(=O)/C=C/c2ccccc2)C(C)C)CC1	none (no result: mcGAS lum)
O=C(Nc1ccccc1F)c1ccc2c(c1)S(=O)(=O)Nc1ncnn1-2	none
S=c1n(CN2CCCC2c2ccccc2)cc2ccccn12 (stereo not drawn)	hcGAS lum 54.9 (no result: mcGAS lum)
O=C(Nc1cccc(=O)[nH]1)Nc1ccccc1F	none (no result: mcGAS lum)
O=C(O)C(Cc1ccccc1)N1C(=O)/C(=C/c2ccc([N+](=O)[O-])cc2)SC1=S (stereo not drawn)	mcGAS lum 54
CCOC(=O)C1=C(C)NC(C)=C(C(=O)OCC)C1c1cc(Cl)ccc1OC(F)F	NPYLR7 ag 50
COc1cccc(C2CCCN2Cc2nc(-c3ccc(OC)c(OC)c3OC)no2)c1 (stereo not drawn)	none (no result: mcGAS lum)
COc1cc(/C=C2\SC(=S)N(C(CC(=O)O)C(=O)O)C2=O)ccc1O (stereo not drawn)	NPYLR7 ag 68
NC(=O)c1nc(-c2ccccc2F)nc2c1[nH]c(=O)n2-c1ccccc1F	none
CC1(C)Cc2c(cnn2-c2cccc(F)c2)C(NCc2ccc3c(c2)CCO3)C1 (stereo not drawn)	none
CN(C(=O)CCl)c1nnc(C23CC4CC(CC(C4)C2)C3)s1	mcGAS lum 60
CCN(CC)c1ccc2c(-c3ccccc3C(=O)O)c3ccc(=[N+](CC)CC)cc-3oc2c1	NPYLR7 ag 44
COCCNC(=O)Cc1csc(SCC(=O)c2ccccc2)n1	none (no result: NPYLR7 ag)
CN(C)S(=O)(=O)c1ccc(C(=O)Nc2ccc3c(c2)C(=O)c2ccccc2C3=O)cc1	mcGAS lum 105
O=C(O)c1cc2c(ccc3ccccc32)oc1=O	mcGAS lum 41.8
O=C1NC(=S)S/C1=C\c1ccc(-c2ccccc2C(=O)O)o1	hcGAS lum 66, mcGAS lum 83
O=C(O)CN(CC(=O)O)Cc1cc2c(-c3ccccc3C(=O)O)c3cc(CN(CC(=O)O)CC(=O)O)c(=O)cc-3oc2cc1O	none (no result: NPYLR7 ag)
CCCNC(=O)c1cn(CC)nc1S(=O)(=O)N1CCC(C)CC1	none (no result: NPYLR7 ag)
COc1ccc(NC(=O)N2CCSC2c2cccc(F)c2)c(OC)c1 (stereo not drawn)	none
NC(=O)N/N=C\c1c[nH]c2ccccc12	none
CNC(=O)CSc1nc2c(-c3ccccc3)c(C)nn2c(=O)[nH]1	hcGAS lum 55
Cc1ccc(C(=O)ON=C(N)Cc2ccc(Cl)cc2Cl)cc1C	none (no result: mcGAS lum)
Cc1cc(O)c(CN2CCN(C)CC2)c2c1C(=O)/C(=C/c1cc3ccccc3o1)O2	none
O=c1c(-c2ccccc2)coc2cc(O)cc(O)c12	hcGAS lum 70 (no result: mcGAS lum)
O=C1NC(=S)N(c2ccc3ccccc3c2)C(=O)/C1=C/c1ccc(-c2cccc(C(=O)O)c2)o1	hcGAS lum 56, mcGAS lum 81
COCC(=O)N1CCc2[nH]c3c(Cl)cc(Cl)cc3c2C1	hcGAS lum 48.2, mcGAS lum 95.8
CCCC(=O)OC1C(=O)Nc2cc(Br)ccc21 (stereo not drawn)	none
COCCNC(=O)Cn1nc2c(c1NC(=O)C13CC4CC(CC(C4)C1)C3)CSC2	none
CCCCn1c(=O)n(C)c(=O)c2c(=S)nc(-c3ccccc3Cl)[nH]c21	none
CCCc1ccccc1N1C(=O)CSC1c1ccc(NC(=O)CCl)cc1 (stereo not drawn)	NPYLR7 ag 42
CN1CCN(C)C(CNC(=O)N(C)Cc2cc3ccccc3o2)C1 (stereo not drawn)	none
O=C(NC1CCCNC1=O)c1cc(COc2ccc(F)cc2F)[nH]n1 (stereo not drawn)	none
O=C(O)CCCN1C(=O)/C(=C\c2ccc(O)cc2)SC1=S	none
N#CC(=Cc1ccc(C=C(C#N)c2nnc3n2CCCCC3)cc1)c1nnc2n1CCCCC2	none (no result: mcGAS lum)
CCN(CC)c1ccc(/C=C2\SC(=S)N(CC(=O)O)C2=O)c(O)c1	NPYLR7 ag 93
Cc1cccc(C2=N/C(=C\c3cc4cc5c6c(c4oc3=O)CCCN6CCC5)C(=O)O2)c1	NPYLR7 ag 117
COc1ccc(/C=C2\Oc3c(ccc4c3CN(CC3CCCO3)CO4)C2=O)cc1 (stereo not drawn)	NPYLR7 ag 64
CC(C)(C)c1cc2nc(C(=O)N3CCc4ccccc4C3)cc(-c3ccccc3F)n2n1	none

Bioassay records: PubChem, Fisher Drug Discovery Resource Center
